Results with a measured potency or affinity are listed apart. Results filed as inconclusive are left out. The source made the active and inactive calls.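 The calls were made as follows: active = signal-lowering compounds whose fitted half-maximal concentration is at or below twice the top tested dose in every run; inconclusive = runs disagree, flat 30 to 70% inhibition, or poor curve fit; inactive = the rest.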
Assay: inhibitors of CMV-promoter luciferase reporter, dose response, counter-screen for Pax8 inhibitor project, cell-based, HEK293, luminescence, dry powder (AID 743020);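 also: HEK293 cells stably expressing the CMV luciferase reporter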
Settings: SteadyGlo luminescence, 24 h; series mostly up to 35 µM

Question: With `C[C@@H]1CN([C@H](C)CO)C(=O)c2cc(NC(=O)Nc3ccc(F)cc3)ccc2O[C@@H](C)CCCCO[C@@H]1CN(C)Cc1ccc2c(c1)OCO2` as the compound, how does the outcome read?
Answer: inactive

Question: With `Cc1noc(C)c1S(=O)(=O)N(C)C[C@@H]1OCCCC[C@H](C)Oc2ccc(NS(=O)(=O)c3ccc(Cl)cc3)cc2C(=O)N([C@H](C)CO)C[C@@H]1C` as the compound, how does the outcome read?
Answer: inactive

Question: With `C[C@@H]1CCCCO[C@@H](CN(C)C(=O)Nc2cccc3ccccc23)[C@H](C)CN([C@H](C)CO)C(=O)c2cc(NS(=O)(=O)c3ccccc3)ccc2O1` as the compound, how does the outcome read?
Answer: inactive

Question: For `Cc1ccc(NC(=O)CN(C)C(=O)Cn2ncc(Cl)c(Cl)c2=O)cc1`, which outcome is on record?
Answer: inactive

Question: Which outcome does the source give for `O=C(Nc1cccc(NC(=O)c2cccs2)c1)c1ccc([N+](=O)[O-])o1` here?
Answer: inactive

Question: Which outcome does the source give for `O=C(c1cc([N+](=O)[O-])ccc1N1CCOCC1)N1CCN(c2ccccc2)CC1` here?
Answer: inactive

Question: For `O=C(Nc1cccc(Cl)c1)Nc1nnc(-c2ccncc2)s1`, which outcome is on record?
Answer: inactive

Question: Which outcome does the source give for `N#Cc1ccc(-c2ccc(C3[C@@H]4CN(C(=O)C5CC5)C[C@H]3N4)cc2)cc1` (stereo not given in full) here?
Answer: inactive

Question: For `COc1ccc(NC(=O)Nc2ccc3c(c2)C(=O)N([C@@H](C)CO)C[C@@H](C)[C@@H](CN(C)CC2CCCCC2)OCCCC[C@@H](C)O3)cc1`, which outcome is on record?
Answer: inactive

Question: With `Cc1ccc(NC(=O)Cn2ncc(Cl)c(Cl)c2=O)cc1S(=O)(=O)N1CCCCC1` as the compound, how does the outcome read?
Answer: inactive

Question: Which outcome does the source give for `C[C@H]1CN([C@@H](C)CO)C(=O)c2cc(NS(=O)(=O)c3ccccc3)ccc2O[C@@H]1CN(C)Cc1ccc(Oc2ccccc2)cc1` here?
Answer: inactive

Question: With `COc1cc(OC)c2c(-c3cccc(-c4ccc(OC)c(F)c4)c3)cc(=O)oc2c1` as the compound, how does the outcome read?
Answer: inactive

Question: Which outcome does the source give for `CCOc1ccc(NC(=O)Nc2cc(OCC(F)(F)F)cc(OCC(F)(F)F)c2)cc1` here?
Answer: inactive

Question: With `C[C@@H]1CN([C@@H](C)CO)C(=O)Cc2cc(NC(=O)CCC(F)(F)F)ccc2O[C@H]1CN(C)Cc1ccc(-c2ccccc2)cc1` as the compound, how does the outcome read?
Answer: inactive

Question: For `CCCNC(=O)Nc1ccc2c(c1)OC[C@H](C)N(Cc1ccc(-c3ccccn3)cc1)C[C@@H](C)[C@@H](OC)CN(C)C2=O`, which outcome is on record?
Answer: inactive

Question: With `O=C(NC12CC3CC(CC(C3)C1)C2)c1ccc([N+](=O)[O-])o1` as the compound, how does the outcome read?
Answer: inactive

Question: With `O=S(=O)(c1ccccc1F)N1CC[C@@H]2[C@@H](CO)Nc3ccc(C4=CCCCC4)cc3[C@@H]21` as the compound, how does the outcome read?
Answer: inactive

Question: Which outcome does the source give for `C=C(C)c1nc(Oc2ccccc2)nc(Oc2ccccc2)n1` here?
Answer: inactive

Question: Which outcome does the source give for `CCN(CC)S(=O)(=O)c1cc(NC(=O)Cn2ncc(Cl)c(Cl)c2=O)ccc1C` here?
Answer: inactive

Question: Which outcome does the source give for `O=C(Nc1ccccc1)NN(C(=O)CCl)c1ccccc1` here?
Answer: inactive

Question: For `CN1c2ccc(-c3cccc(F)c3)cc2[C@@H]2[C@@H](CCN2C(=O)Cc2ccccc2)[C@@H]1CO`, which outcome is on record?
Answer: inactive

Question: For `C[C@H](CO)N1C[C@H](C)[C@@H](CN(C)S(=O)(=O)c2ccc(Cl)cc2)OCCCC[C@H](C)Oc2ccc(NS(=O)(=O)c3ccc(Cl)cc3)cc2C1=O`, which outcome is on record?
Answer: inactive

Question: Which outcome does the source give for `C[C@@H]1CN([C@H](C)CO)C(=O)Cc2cc(NC(=O)Nc3ccc(F)cc3)ccc2O[C@H]1CN(C)Cc1ccc(Cl)c(Cl)c1` here?
Answer: inactive

Question: With `Cn1c(CCN2CCCC2)nc2cc(NS(=O)(=O)c3ccccc3)ccc21` as the compound, how does the outcome read?
Answer: inactive

Question: Which outcome does the source give for `C[C@@H]1CCCCO[C@H](CN(C)Cc2ccc(C(F)(F)F)cc2)[C@H](C)CN([C@H](C)CO)C(=O)c2cc(NS(=O)(=O)c3cccs3)ccc2O1` here?
Answer: inactive

Question: With `Cc1nc(Nc2nc(CSc3nc4ccccc4[nH]3)cc(=O)[nH]2)nc2ccccc12` as the compound, how does the outcome read?
Answer: inactive

Question: For `O=C(C[C@H]1CC[C@H]2[C@@H](COC[C@@H](O)CN2Cc2ccc(Oc3ccccc3)cc2)O1)N1CCCCC1`, which outcome is on record?
Answer: inactive

Question: Which outcome does the source give for `C[C@@H]1CCCCO[C@H](CN(C)Cc2ccc(C(F)(F)F)cc2)[C@H](C)CN([C@@H](C)CO)C(=O)c2cc(NS(=O)(=O)c3cccs3)ccc2O1` here?
Answer: inactive

Question: With `C[C@@H]1CCCCO[C@@H](CN(C)Cc2ccc(C(F)(F)F)cc2)[C@@H](C)CN([C@@H](C)CO)C(=O)c2cc(NS(=O)(=O)c3ccccc3)ccc2O1` as the compound, how does the outcome read?
Answer: inactive

Question: With `C[C@@H]1CCCCO[C@@H](CN(C)Cc2ccc(C(F)(F)F)cc2)[C@@H](C)CN([C@@H](C)CO)C(=O)c2cc(NS(=O)(=O)c3ccc(F)cc3)ccc2O1` as the compound, how does the outcome read?
Answer: inactive

Question: With `COc1ccc(NC(=O)Nc2ccc3c(c2)CC(=O)N([C@H](C)CO)C[C@@H](C)[C@@H](CN(C)Cc2ccc(Oc4ccccc4)cc2)O3)cc1` as the compound, how does the outcome read?
Answer: inactive

Question: With `O=C(Nc1ccc(N2CCN(C(=O)c3ccccc3)CC2)cc1)c1ccc([N+](=O)[O-])o1` as the compound, how does the outcome read?
Answer: inactive

Question: Which outcome does the source give for `C[C@@H]1CCCCO[C@H](CN(C)Cc2ccc(Cl)c(Cl)c2)[C@H](C)CN([C@@H](C)CO)C(=O)c2cc(NC(=O)Nc3ccccc3)ccc2O1` here?
Answer: inactive

Question: For `COc1ccc(NC(=O)c2c(Nc3ccccc3)sc(C(=O)c3ccc(F)cc3)c2N)cc1`, which outcome is on record?
Answer: inactive

Question: Which outcome does the source give for `O=C(Nc1ccc(Cl)c(Cl)c1)N[C@@H]1CC[C@H](CCn2cc(C3CCCCC3)nn2)O[C@H]1CO` here?
Answer: inactive

Question: Which outcome does the source give for `C[C@@H]1CN([C@H](C)CO)S(=O)(=O)c2ccc(C#CC3CCCC3)cc2O[C@@H]1CN(C)C(=O)Cc1ccncc1` here?
Answer: inactive

Question: With `C[C@@H]1CCCCO[C@H](CN(C)Cc2ccc(C(F)(F)F)cc2)[C@H](C)CN([C@H](C)CO)C(=O)c2cc(NS(=O)(=O)c3ccccc3)ccc2O1` as the compound, how does the outcome read?
Answer: inactive

Question: For `CCOc1ccc(C(CN2CCOCC2)C(C)=O)cc1OC` (stereo not given), which outcome is on record?
Answer: inactive

Question: With `COc1ccc(/C=N/NC(=O)c2[nH]c3ccc(Br)cc3c2-c2ccccc2)cc1` as the compound, how does the outcome read?
Answer: inactive

Question: For `COc1cccc(S(=O)(=O)N2CC[C@H]3[C@@H](CO)N(C)c4ccc(C#Cc5ccc(F)cc5)cc4[C@H]32)c1`, which outcome is on record?
Answer: inactive
